Measured values as given in the supplement of paper PMC7801607.

Assays:
CHO = assay: % viability of CHO cells (MTT); higher = less toxic; settings: 48 h
Method in brief: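 CHO cells were seeded at 10^6 cells/well in 200 µL and left overnight to attach. The medium was then replaced with fresh medium containing compound at 2 or 20 µM for 48 h. Survival was read colorimetrically with the tetrazolium (MTT) assay. Percent viability was expressed relative to untreated cells.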

HepG2-A16-CD81 = assay: % inhibition of HepG2 viability (CellTiter-Glo); higher = more toxic; settings: 5 µM
[1] = tested on: Plasmodium falciparum NF54 stage IV/V gametocytes; assay: % inhibition of gametocyte viability (PrestoBlue); higher = more inhibition; settings: 48 h
Method in brief: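 Stage IV/V NF54 gametocytes (2% gametocytaemia, 5% haematocrit, 100 µL/well) were exposed to compound at 1 or 5 µM. Incubation was 48 h at 37 °C, stationary and hypoxic, followed by 10 µL PrestoBlue for 2 h. Fluorescence at 612 nm was read on 70 µL of transferred supernatant. Percent inhibition of gametocyte viability was normalised to DMSO and kill controls from a single run.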

[2] = tested on: Plasmodium falciparum NF54 asexual blood stage; assay: % inhibition of asexual blood stage proliferation (pLDH); higher = more inhibition; settings: 72 h
Method in brief: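 Plasmodium falciparum NF54 ring-stage cultures (1% haematocrit, 2% parasitaemia) were exposed to compound at 2 or 20 µM in 96-well plates. Incubation was 72 h at 37 °C under 4% CO2, 3% O2 and 93% N2. Survival was read colorimetrically at 620 nm with the parasite lactate dehydrogenase assay. Percent inhibition of asexual proliferation was normalised to DMSO and kill controls, and the screen was run on two separate occasions.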

[3] = tested on: Plasmodium falciparum NF54 stage IV/V gametocytes; assay: % inhibition of gametocyte viability (ATP bioluminescence); higher = more inhibition; settings: 24 h
Method in brief: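 In 96-well plates, compound at 1 or 5 µM was added to 30,000 density-gradient-enriched stage IV/V NF54 gametocytes per well and incubated for 24 h at 37 °C. ATP readout used the Promega BacTiter Glo bioluminescence system. Percent inhibition of gametocyte viability comes from a single run, normalised to control wells.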

[4] = tested on: Plasmodium falciparum NF54 stage IV/V gametocytes; assay: % inhibition of gametocyte viability (luciferase reporter); higher = more inhibition; settings: 48 h
Method in brief: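 Percent inhibition was normalised to controls from a single run. Stage IV/V gametocytes of the NF54-Pfs16-GFP-Luc line, at 2% gametocytaemia and 2% haematocrit, were exposed to compound at 1 or 5 µM for 48 h at 37 °C under stationary, hypoxic conditions. Luminescence was then read from 30 µL lysate mixed with 30 µL Promega luciferin substrate on a GloMax-Multi+ reader with 10 s integration.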

[5] = tested on: Plasmodium berghei ANKA liver stage in HepG2-A16-CD81; assay: % inhibition of liver stage parasite viability (luciferase); higher = more inhibition; settings: 5 µM; 48 h
Protocol: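 Single-concentration screen of the MMV Pandemic Response Box. P. falciparum NF54 asexual blood stages: pLDH assay, 72 h at 37 °C, 2 and 20 µM, n=2. Stage IV/V gametocytes (NF54): luciferase reporter (NF54-Pfs16-GFP-Luc, 48 h), ATP bioluminescence (24 h) and PrestoBlue (48 h) at 1 and 5 µM, n=1. P. berghei liver stage (luciferase in HepG2-A16-CD81, 48 h post infection) at 5 µM, n=4. All normalised to DMSO and kill controls as % inhibition.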
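Throughout, for % inhibition of HepG2 viability (CellTiter-Glo): HepG2-A16-CD81 hepatoma cells plated as in the liver-stage assay but without sporozoites, with DMSO wells as negative and 25 µM puromycin as positive control.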

SMILES | % viability of CHO cells (CHO; 2 µM) [%] | % viability of CHO cells (CHO; 20 µM) [%] | % inhibition of HepG2 viability (HepG2-A16-CD81) [%] | % inhibition of gametocyte viability ([1]; 1 µM) [%] | % inhibition of gametocyte viability ([1]; 5 µM) [%] | % inhibition of asexual blood stage proliferation ([2]; 2 µM) [%] | % inhibition of asexual blood stage proliferation ([2]; 20 µM) [%] | % inhibition of gametocyte viability ([3]; 1 µM) [%] | % inhibition of gametocyte viability ([3]; 5 µM) [%] | % inhibition of gametocyte viability ([4]; 1 µM) [%] | % inhibition of gametocyte viability ([4]; 5 µM) [%] | % inhibition of liver stage parasite viability [5] [%]
CC1=C(/C=C/C(C)=C/C=C/C(C)=C/C(=O)Nc2ccc(O)cc2)C(C)(C)CCC1 | 118 | 102 | 4.42 | < 0 | < 0 | 33.3 | 90 | < 0 | < 0 | < 0 | < 0 | 13.4
CCc1nc(N)nc(N)c1C#CC(C)c1cc(OC)cc(-c2ccncc2)c1 (stereo not drawn) | 89.5 | 52.5 | 20.8 | < 0 | 9.41 | 51.1 | 94 | < 0 | < 0 | < 0 | < 0 | 70.2
O=C(NCc1ccc(F)cc1)c1c(O)c2ncccc2[nH]c1=O | 121 | 91.5 | 5.33 | < 0 | 20.1 | 54.8 | 31.4 | 3.16 | < 0 | 5.58 | < 0 | 14
O=[N+]([O-])c1cn(Cc2nc(O)nc(O)c2Br)cn1 | 95.9 | 109 | -3.1 | 9.08 | 21.3 | 38.7 | 55.8 | 0.137 | < 0 | < 0 | 4.07 | 19.1
N#CCN1C(=O)COc2cc(F)c(N3C(=O)c4ccccc4C3=O)cc21 | 91.1 | 99.3 | -3.69 | 3.4 | 2.45 | 8.98 | 14.8 | < 0 | < 0 | < 0 | 14.5 | 14.6
N=C(N)NCCCCC(=O)Nc1cc(C(F)(F)F)cc(NC(=O)c2cc(C(=O)Nc3cc(C(F)(F)F)cc(NC(=O)CCCCNC(=N)N)c3O[C@@H]3CCNC3)ncn2)c1O[C@@H]1CCNC1 | 120 | 43 | 15 | < 0 | < 0 | 76.8 | 114 | 9.98 | 39.3 | 19.3 | 78.2 | 35.9
CC[C@H](NC(=O)[C@H](C)NC)C(=O)N1C[C@@H](O)C[C@H]1Cc1c(-c2[nH]c3cc(F)ccc3c2C[C@@H]2C[C@H](O)CN2C(=O)[C@H](CC)NC(=O)[C@H](C)NC)[nH]c2cc(F)ccc12 | 102 | 117 | 15 | 5.89 | 54.9 | 75.7 | 83.1 | 28.6 | 76.9 | 17 | 56 | 37.5
Cn1cncc1[C@@](N)(c1ccc(Cl)cc1)c1ccc2c(c1)c(-c1cccc(Cl)c1)cc(=O)n2C | 94.8 | 47.9 | 31.9 | 21.7 | 31.8 | 51.2 | 75.9 | 15.7 | 16.3 | 0.69 | < 0 | 60.7
NC[C@H]1O[C@H](O[C@H]2[C@H](O)[C@@H](O[C@H]3O[C@H](CO)[C@@H](O)[C@H](N)[C@H]3O)[C@H](N)C[C@@H]2N)[C@H](N)C[C@@H]1O | 111 | 8.4 | -3.85 | < 0 | 1.53 | -2.54 | 18.7 | < 0 | < 0 | < 0 | 6.32 | 36.3
